Experimental data as given in PubChem BioAssay (NCI).
Compounds without any hit were thinned out: in the full panel of roughly 79,000, 15% have a hit. A number with no mark means an inactive call. Activity calls are given as the source filed them. No stated cut-off is given here; in the data, active means growth inhibition above about 70%; inactive means the rest.

Experiments:
[1] = NCI Yeast Anticancer Drug Screen. Data for the rad50 strain (AID 155);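 further: 0% = growth of vehicle-only cultures of the same strain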; settings: S. cerevisiae rad50 strain growth inhibition, active compounds read high
Method in brief: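 Cells are treated with compound, grown, and their growth is then scored against vehicle-only cultures of the same repair-deficient yeast strain.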

[2] = NCI Yeast Anticancer Drug Screen. Data for the mec2-1 strain (AID 157); settings: S. cerevisiae mec2-1 strain, active compounds read high
Method in brief: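 Readout is yeast growth inhibition, normalised to vehicle-treated controls, in the mec2-1 strain exposed to compound.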

[3] = NCI Yeast Anticancer Drug Screen. Data for the sgs1 mgt1 strain (AID 161);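 further: 0% = growth of cultures given vehicle only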; settings: S. cerevisiae sgs1 mgt1 strain, active compounds read high
Method in brief: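 Growth of a repair-deficient yeast mutant was monitored after compound treatment and expressed as inhibition relative to vehicle-treated cultures.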

[4] = NCI Yeast Anticancer Drug Screen. Data for the cln2 rad14 strain (AID 165);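 further: 0% = growth equal to vehicle treated cultures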; settings: S. cerevisiae cln2 rad14 strain, active compounds read high
Method in brief: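 Relative to vehicle controls, growth inhibition of compound-treated cln2 rad14 yeast was recorded.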

[5] = NCI Yeast Anticancer Drug Screen. Data for the bub3 strain (AID 167); settings: S. cerevisiae bub3 mutant strain, active compounds read high
Method in brief: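 Part of a panel of yeast mutants defective in DNA damage repair or cell cycle regulation. Each strain is grown with compound, and inhibition is calculated relative to solvent-treated cultures.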

[6] = NCI Yeast Anticancer Drug Screen. Data for the mlh1 rad18 strain (AID 175); settings: S. cerevisiae mlh1 rad18 strain growth inhibition, active compounds read high
Method in brief: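 Test agents were incubated with a yeast strain of defined genotype (DNA damage repair defect). Inhibition of growth was derived by comparison with vehicle-exposed cultures.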

[7] = at 5.0 µM (retest, dose inferred, filed as 0.5)
[8] = at 50.0 µM (retest, dose inferred, filed as 5.0)

Row | Compound | growth inhibition [1, 7] | growth inhibition [1, 8] | growth inhibition ([1]; at 50.0 µM) | growth inhibition [2, 7] | growth inhibition [2, 8] | growth inhibition ([2]; at 50.0 µM) | growth inhibition [3, 7] | growth inhibition [3, 8] | growth inhibition ([3]; at 50.0 µM) | growth inhibition [4, 7] | growth inhibition [4, 8] | growth inhibition ([4]; at 50.0 µM) | growth inhibition [5, 7] | growth inhibition [5, 8] | growth inhibition ([5]; at 50.0 µM) | growth inhibition [6, 7] | growth inhibition [6, 8] | growth inhibition ([6]; at 50.0 µM)
1 | CC(C)(C)CC(C)(C)c1ccc(O)c(O)c1 | 96% (active) | 99% (active) | 93.3% (active) | 100% (active) | 99% (active) | 94.2% (active) | 98% (active) | 99% (active) | 94.5% (active) | 55% | 99% (active) | 92.3% (active) | 86% (active) | 98% (active) | 93.3% (active) | 100% (active) | 99% (active) | 93.2% (active)
2 | CSC(=S)N/N=C(\C)c1nccnc1C | 5% | 98% (active) | 98.7% (active) | 7% | 99% (active) | 98.9% (active) | 3% | 98% (active) | 98.7% (active) | -10% | 97% (active) | 98% (active) | 21% | 98% (active) | 99% (active) | 5% | 98% (active) | 98.9% (active)
3 | CN(C)C(=S)/N=c1\ss/c(=N/C(=S)N(C)C)n1-c1ccc([N+](=O)[O-])cc1 | 6% | 32% | 97.8% (active) | 18% | 41% | 93.3% (active) | 1% | 33% | 97.8% (active) | -7% | -2% | 91.3% (active) | 5% | 4% | 98.8% (active) | 4% | 30% | 98.2% (active)
4 | O=[N+]([O-])c1ccc(N/N=C/COCCO)c([N+](=O)[O-])c1 | 2% | 20% | 37.4% | 9% | 11% | 11.8% | 0% | 62% | 23.1% | 4% | 2% | -24.2% | -1% | 14% | 73.6% (active) | 1% | 8% | 62%
